Experiment [1] is described as follows: compounds binding Alexa647 anti-His antibody – biochemical, small-molecule microarray, 635 nm fluorescence, artefact control for SMM control protein annotation, primary screen (AID 1128).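 Also: score merges feature fluorescence with signal-to-noise for each printed compound spot.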 The following applies: higher = more signal.
Experiment [2] deals with Human papillomavirus type 1a E7 protein (residues 1-88). Description: HPV1a E7 small-molecule binders, primary screen, biochemical, small-molecule microarray, residues 1-88, 635 nm (AID 1129). The following applies: small-molecule microarray binding, fluorescence 635 nm; higher = more signal.
In experiment [3] the target is Focal adhesion kinase 1 (Homo sapiens) (UniProt Q05397). Description: PTK2 protein binding on printed compound slides – biochemical, small-molecule microarray, 635/667 nm fluorescence, BSA, DTT, primary screen (AID 1130).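 Also: composite of spot emission at 667 nm and signal to noise over triplicate slides.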 The following applies: 635 nm fluorescence, higher = more signal.
Focal adhesion kinase 1 (Homo sapiens), sequence (Q05397 whole entry, looked up): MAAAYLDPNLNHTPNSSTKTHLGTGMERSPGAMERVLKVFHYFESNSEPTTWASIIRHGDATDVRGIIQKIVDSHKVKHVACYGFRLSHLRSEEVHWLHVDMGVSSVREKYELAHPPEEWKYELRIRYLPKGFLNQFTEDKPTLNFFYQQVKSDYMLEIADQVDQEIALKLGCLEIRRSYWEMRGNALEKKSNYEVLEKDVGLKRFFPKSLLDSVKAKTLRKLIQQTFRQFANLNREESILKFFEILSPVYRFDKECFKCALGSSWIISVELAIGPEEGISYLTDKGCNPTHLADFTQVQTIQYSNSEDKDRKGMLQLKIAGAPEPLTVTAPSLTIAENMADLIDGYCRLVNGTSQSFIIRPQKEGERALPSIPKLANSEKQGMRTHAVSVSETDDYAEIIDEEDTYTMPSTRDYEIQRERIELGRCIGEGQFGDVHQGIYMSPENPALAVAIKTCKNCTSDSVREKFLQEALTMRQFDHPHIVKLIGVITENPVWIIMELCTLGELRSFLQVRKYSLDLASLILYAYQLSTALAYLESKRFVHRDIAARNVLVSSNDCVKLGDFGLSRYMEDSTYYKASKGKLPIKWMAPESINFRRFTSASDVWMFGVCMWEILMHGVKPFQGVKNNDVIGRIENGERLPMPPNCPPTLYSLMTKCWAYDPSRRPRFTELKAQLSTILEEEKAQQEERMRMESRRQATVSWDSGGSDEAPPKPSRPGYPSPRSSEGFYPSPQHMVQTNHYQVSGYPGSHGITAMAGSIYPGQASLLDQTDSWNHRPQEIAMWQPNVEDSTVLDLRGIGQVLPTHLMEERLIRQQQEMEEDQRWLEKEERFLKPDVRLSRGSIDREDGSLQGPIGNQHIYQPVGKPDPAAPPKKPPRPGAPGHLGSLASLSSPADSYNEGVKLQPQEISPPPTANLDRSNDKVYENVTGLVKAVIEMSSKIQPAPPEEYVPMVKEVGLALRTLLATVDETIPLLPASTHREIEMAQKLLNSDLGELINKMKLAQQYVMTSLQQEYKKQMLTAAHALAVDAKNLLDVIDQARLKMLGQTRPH
In experiment [4] the test system is Fibrinogen (Alexa647-labelled). The experiment can be described thus: Alexa647-fibrinogen binding to printed small molecules – biochemical, small-molecule microarray, 635/667 nm fluorescence, artefact control for SMM control-protein annotation, profiling panel (AID 1131).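 Also: z-score merges 667 nm fluorescence with per-spot signal-to-noise over triplicate slides.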 The following applies: fibrinogen-A647 binding fluorescence, higher = more signal.
Experiment [5] addresses Follistatin (Homo sapiens) (UniProt P19883). Description: FST protein binding to printed compounds – biochemical, small-molecule microarray, 635/667 nm fluorescence, primary screen (AID 1132). The following applies: 635 nm fluorescence, higher = more signal.
Experiment [6] has as its target Fibroblast growth factor 2 (Homo sapiens) (UniProt P09038). Description: basic fibroblast growth factor binding to printed compounds – biochemical, small-molecule microarray, 635/667 nm fluorescence, primary screen (AID 1133). The following applies: FGF2, fluorescence 635/667, higher = more signal.
Experiment [7] is described as follows: JC-1 mitochondrial potential readout, lung cancer cells – cell-based, A549, JC-1 fluorescence, basal, 24 h, 100 nL, profiling panel (AID 1138).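 Also: A549 lung adenocarcinoma cells under basal conditions with no added stimulus; test concentration not given here.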 The following applies: higher = more signal.
A further experiment concerns Lefty1. Description: Lefty1 protein binding to printed compounds – biochemical, small-molecule microarray, 635/667 nm fluorescence, primary screen (AID 1139). The following applies: fluorescence 635/667, higher = more signal.
Experiment [8] concerns wheat germ agglutinin (Triticum aestivum), Alexa647-labelled. The experiment can be described thus: Alexa647-WGA lectin binding to printed small molecules – biochemical, small-molecule microarray, 635/667 nm fluorescence, artefact control for SMM control-protein annotation, profiling panel (AID 1140).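 Also: score merges 667 nm feature emission with signal to noise over triplicate slides.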 The following applies: WGA-A647 binding, 635 nm fluorescence, higher = more signal.

Experiment [9] has as its target Luciferin 4-monooxygenase (Photinus pyralis) (UniProt P08659). Description: inhibition of purified Photinus pyralis luciferase – biochemical, luminescence, purified enzyme, 2006 set, primary screen (AID 1141).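 Also: cell-free assay with purified firefly luciferase at 100 ng per well in PBS; test concentration not given here.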 The following applies: purified firefly luciferase, SteadyGlo luminescence, 30 min; higher = more signal, called active from +8 up or from −8 down.
Experiment [10] deals with Wnt5a (protein binding on small-molecule microarray). Description: small molecules binding Wnt5a protein – biophysical, small-molecule microarray, 635/667 nm fluorescence, primary screen (AID 1142).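 Also: fluorescence read at 667 nm with signal to noise per printed feature.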 The following applies: 635 nm fluorescence, higher = more signal.
Experiment [11] can be described thus: ATP-based viability of Huh7 replicon cells – cell-based, CellTiter-Glo luminescence, basal, 48 h, cytotoxicity control for HCV replication inhibitor project, primary screen (AID 1143).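 Also: Huh7 hepatoma cells carrying a hepatitis C replication reporter with no stimulus; test concentration not given here.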 The following applies: higher = more signal, called active from +8 up or from −8 down. (In general: In antiviral work, replicon cells carry a viral genome segment that copies itself.)

Experiment [12] is described as follows: Pseudomonas biofilm growth suppression – PAO1 strain, BacTiter-Glo luminescence, LB-PBS, primary screen (AID 1144). The following applies: P. aeruginosa PAO1 biofilm, 12 h, higher = more signal.
Experiment [13] in a line: basal CRE-LacZ reporter activity in PC12 – cell-based, unstimulated, primary screen (AID 1145). The following applies: no forskolin, luminescence, 4.5 h, higher = more signal, called active from +8 up or from −8 down.
A short description of experiment [14]: forskolin-driven CRE-LacZ activity in PC12 – cell-based, CRE-LacZ reporter, forskolin-stimulated, primary screen (AID 1146).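 Also: PC12 cells with 6xCRE LacZ reporter stimulated by forskolin 10 µM; beta-galactosidase reporter signal reflecting CREB driven transcription.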 The following applies: luminescence, 4.5 h, higher = more signal, called active from +8 up or from −8 down.
Experiment [15] concerns the target Streptavidin (Streptomyces avidinii) (UniProt P22629). Description: compounds binding control protein streptavidin – biophysical, small-molecule microarray, 635/667 nm fluorescence, artefact control for SMM compound annotation, primary screen (AID 1147).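 Also: signal reflects streptavidin binding to arrayed compounds as a control protein.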 The following applies: higher = more signal.
A short description of experiment [16]: probe aInhba binding on compound microarray – biochemical, small-molecule microarray, 635/667 nm fluorescence, primary screen (AID 1148).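 Also: score merges 667nm spot fluorescence with signal-to-noise for antibody binding to printed compounds.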 The following applies: higher = more signal.
Experiment [17] deals with Torsin-1A (Homo sapiens) (UniProt O14656). The experiment can be described thus: TOR1A wild-type binding on microarray – cell lysate, small-molecule microarray, lysate, 635/667 nm, primary screen (AID 1149). The following applies: COS7 hTOR1A-WT lysate, 635 nm fluorescence, higher = more signal.
Torsin-1A (Homo sapiens), sequence (O14656 whole entry, looked up): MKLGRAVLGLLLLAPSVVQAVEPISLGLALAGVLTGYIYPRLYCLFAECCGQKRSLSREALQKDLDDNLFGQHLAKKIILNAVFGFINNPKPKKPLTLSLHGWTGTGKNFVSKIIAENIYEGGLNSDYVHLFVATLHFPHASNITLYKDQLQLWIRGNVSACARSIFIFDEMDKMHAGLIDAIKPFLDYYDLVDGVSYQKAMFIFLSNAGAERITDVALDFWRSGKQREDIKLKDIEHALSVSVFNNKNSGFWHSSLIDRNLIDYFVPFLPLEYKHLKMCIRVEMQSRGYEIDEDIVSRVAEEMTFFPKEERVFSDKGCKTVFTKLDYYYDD
Experiment [18] shares this target. The experiment can be described thus: torsin A mutant lysate binding on microarrays – cell lysate, small-molecule microarray, COS7 lysate, 635/667 nm fluorescence, primary screen (AID 1150).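 Also: score pools 667 nm emission and signal to noise measuring lysate protein binding.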 The following applies: COS7 hTOR1A mutant lysate, 635 nm fluorescence, higher = more signal.
Experiment [19] concerns Sonic hedgehog protein (Shh). Description: Sonic hedgehog microarray binding compounds – biochemical, small-molecule microarray, 635/667 nm fluorescence, primary screen (AID 1151).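 Also: Shh protein binding to compounds spotted on small-molecule microarray slides; score combines spot fluorescence intensity with signal-to-noise across triplicate slides.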 The following applies: 635 nm fluorescence, higher = more signal.

Calls of active or inactive are those of the source. Unless noted, no rule for the calls is given here.

Streptavidin (Streptomyces avidinii), sequence (P22629 whole entry, looked up): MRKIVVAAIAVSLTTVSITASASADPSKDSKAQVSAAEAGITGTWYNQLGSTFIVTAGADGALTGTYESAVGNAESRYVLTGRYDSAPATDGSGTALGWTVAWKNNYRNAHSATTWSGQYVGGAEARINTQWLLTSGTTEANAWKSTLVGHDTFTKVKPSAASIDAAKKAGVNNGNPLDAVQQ
Follistatin (Homo sapiens), sequence (P19883 whole entry, looked up): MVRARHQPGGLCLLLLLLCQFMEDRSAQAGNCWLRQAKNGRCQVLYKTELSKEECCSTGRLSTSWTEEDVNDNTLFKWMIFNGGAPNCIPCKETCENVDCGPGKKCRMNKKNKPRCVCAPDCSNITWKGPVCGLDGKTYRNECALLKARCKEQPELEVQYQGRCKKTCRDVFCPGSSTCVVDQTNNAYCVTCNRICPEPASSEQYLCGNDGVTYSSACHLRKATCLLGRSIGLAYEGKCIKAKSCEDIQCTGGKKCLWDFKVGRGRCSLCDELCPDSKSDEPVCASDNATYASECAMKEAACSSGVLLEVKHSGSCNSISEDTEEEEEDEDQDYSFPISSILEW
Luciferin 4-monooxygenase (Photinus pyralis), sequence (P08659 whole entry, looked up): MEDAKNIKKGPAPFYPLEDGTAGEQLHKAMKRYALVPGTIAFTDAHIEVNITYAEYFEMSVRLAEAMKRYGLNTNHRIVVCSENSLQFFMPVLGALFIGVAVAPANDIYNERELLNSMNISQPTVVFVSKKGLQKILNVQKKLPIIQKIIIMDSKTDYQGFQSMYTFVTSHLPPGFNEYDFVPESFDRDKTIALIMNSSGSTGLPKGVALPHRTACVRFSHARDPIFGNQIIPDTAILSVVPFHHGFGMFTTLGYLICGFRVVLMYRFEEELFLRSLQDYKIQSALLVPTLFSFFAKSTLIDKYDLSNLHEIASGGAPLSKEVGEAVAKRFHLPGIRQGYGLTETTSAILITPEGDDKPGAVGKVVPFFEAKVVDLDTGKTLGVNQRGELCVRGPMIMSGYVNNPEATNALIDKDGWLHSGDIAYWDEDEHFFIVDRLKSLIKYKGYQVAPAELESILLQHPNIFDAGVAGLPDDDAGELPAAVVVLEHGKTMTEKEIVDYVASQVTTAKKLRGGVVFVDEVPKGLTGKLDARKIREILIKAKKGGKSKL
Fibroblast growth factor 2 (Homo sapiens), sequence (P09038 whole entry, looked up): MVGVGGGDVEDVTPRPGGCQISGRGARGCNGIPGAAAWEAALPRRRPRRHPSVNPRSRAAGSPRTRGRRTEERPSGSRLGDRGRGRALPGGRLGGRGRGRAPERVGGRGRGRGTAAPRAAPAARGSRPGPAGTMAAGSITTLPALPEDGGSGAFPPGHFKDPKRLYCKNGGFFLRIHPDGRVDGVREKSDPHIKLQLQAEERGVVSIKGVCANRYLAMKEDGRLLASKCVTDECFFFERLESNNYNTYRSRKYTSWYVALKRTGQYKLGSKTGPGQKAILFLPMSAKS

As to `COC(=O)C(CC#Cc1ccc2c(c1)[C@]1(C(=O)N2)[C@H](C(=O)O)[C@H]2C(=O)O[C@H](c3ccccc3)[C@H](c3ccccc3)N2[C@@H]1c1ccc(O)cc1)C(=O)OC`, the composite z-score in experiment [1] is 1.54; in [2], -0.133; in experiment [3], -0.13; in experiment [4], -0.422; in experiment [5], -0.0501; in experiment [6], -0.328. Further, the composite z-score in the experiment with Lefty1 is -0.574; in experiment [8], -0.163; in experiment [10], -0.265; in experiment [15] it was -0.641; in experiment [16], -0.0405; with Torsin-1A (Homo sapiens) [17], -0.21. In addition, the composite z-score with Torsin-1A (Homo sapiens) [18] was 0.446; in experiment [19] it was -0.613. For the same compound, the z-score in experiment [7] is -0.573; in [9], 0.217 (inactive); in experiment [11] it was 0.674 (inactive); in [12], -0.208 (inactive); in [13], -0.467 (inactive); in [14] it was -0.686 (inactive).

With `COCCCNC(=O)C1N=C(c2ccc(OCCCO)cc2)N(c2ccccc2)O1` (stereo not given), the composite z-score was 1.38 in experiment [1]; 1.03 in experiment [2]; 0.234 in experiment [3]; 0.95 in experiment [4]; 1.11 in experiment [5]; 0.555 in experiment [6]. For the same compound, the composite z-score in the experiment with Lefty1 was found to be 0.517; in experiment [8], 0.569; in [10], 0.282; in experiment [15], 0.51; in experiment [16], 0.151; with Torsin-1A (Homo sapiens) [17] it was 0.777. Also, the composite z-score with Torsin-1A (Homo sapiens) [18] was found to be 0.442; in experiment [19], 0.264. The z-score was 0.735 in experiment [7]; -10.5 (active) in [9]; -2.78 (inactive) in experiment [11]; 0.708 (inactive) in experiment [12]; -0.207 (inactive) in experiment [13]; 0.72 (inactive) in [14].

In the case of `COc1ccc(COC2OC[C@]3(C)[C@H]4C5=C(CN3C(=O)OC(C)(C)C)[C@H](C)C(CO)C(CO)C5CC[C@@H]24)cc1` (stereo not given in full), the composite z-score in experiment [1] is 1.08; in [2] it was 1.19; in experiment [3], 0.649; in experiment [4], 0.968; in experiment [5] it was 0.535; in experiment [6], -1.03. In addition, the composite z-score was -0.209 in the experiment on Lefty1; 0.831 in experiment [8]; 0.0447 in [10]; 1.25 in experiment [15]; 0.483 in experiment [16]; 1.32 with Torsin-1A (Homo sapiens) [17]. In addition, the composite z-score in the experiment with Torsin-1A (Homo sapiens) [18] stood at 0.156; in [19], 0.0407. The z-score in experiment [7] was 0.323; in experiment [9] it was 1.52 (inactive); in experiment [11], -0.422 (inactive); in experiment [12] it was 0.669 (inactive); in experiment [13] it was 0.966 (inactive); in [14], 1.99 (inactive).

Consider `COCCOC(=O)N1C(=O)[C@@]2(c3ccccc31)[C@H](c1ccc(O)cc1)N1[C@H](c3ccccc3)[C@H](c3ccccc3)OC(=O)[C@H]1[C@@H]2C(=O)NC[C@H](O)c1ccccc1`, for which the composite z-score in experiment [1] is 2.08; in [2], 1.2; in experiment [3], -0.0504; in [4] it was 0.068; in [5], 0.532; in [6] it was -0.104. In addition, the composite z-score in the experiment on Lefty1 was 0.282; in experiment [8], 0.0324; in [10], -0.0136; in experiment [15] it was -0.551; in experiment [16], 0.0051; with Torsin-1A (Homo sapiens) [17], 0.849. Also, the composite z-score was found to be 0.805 with Torsin-1A (Homo sapiens) [18] and 0.474 in experiment [19]. Also, the z-score in experiment [7] is -0.767; in experiment [9], 0.733 (inactive); in [11], -1.03 (inactive); in experiment [12] it was 0.494 (inactive); in experiment [13] it was 0.595 (inactive); in experiment [14], 1.31 (inactive).

As for `C=CCOC(=O)[C@H]1[C@@H]2C(=O)O[C@@H](c3ccccc3)[C@@H](c3ccccc3)N2[C@@H](c2ccc(OCCOC(=O)[C@H]3C[C@H]4C(=O)N5CCC[C@H]5C(=O)N4[C@H]3c3ccc(O)cc3)cc2)[C@]12C(=O)Nc1ccccc12`, the composite z-score in experiment [1] was 0.442; in experiment [2] it was 1.26; in experiment [3], 1.13; in [4], 0.598; in experiment [5] it was 1.39; in experiment [6], 1.96. The composite z-score in the experiment with Lefty1 was 1.42; in experiment [8], 0.0976; in experiment [10] it was 0.753; in experiment [15], 0.116; in [16] it was -0.217; in the experiment with Torsin-1A (Homo sapiens) [17], 0.874. Besides, the composite z-score with Torsin-1A (Homo sapiens) [18] was determined as 1.1; in [19], 1.8. The z-score was -1.42 in experiment [7]; -0.205 (inactive) in experiment [9]; -0.568 (inactive) in experiment [11]; -0.696 (inactive) in [12]; 0.415 (inactive) in [13]; -0.702 (inactive) in experiment [14].

These data come from PubChem BioAssay.
